Compound activity (PubChem)
RMI-FANCM inh – blocks RMI1/RMI2 complex binding to FANCM MM2 peptide. FP signal (polarization) at 33 µM. actives 0.58% (n = 70,000). Fluorescence polarization, RMI core complex with F-MM2 peptide; stronger effect = lower value; in the data active = FP signal below about 40
The depositor's hits bear a star; ! = a repeat was not active. This excerpt belongs to a sample that is enriched for hits.

How did NC(=O)/C=C/c1ccco1 do in these assays?
RMI-FANCM inh: 53

What do the screens show for `CCCN1CCCc2cc(CCNC(=O)C(C)(C)C)ccc21`?
RMI-FANCM inh: 16*

What do the screens show for `Cc1ccc2nc(C)c(NC(=O)Cc3cccs3)c(=O)n2c1`?
RMI-FANCM inh: 28*

How did COc1cccc(CSc2nc(CC(=O)NC3CC3)cc(=O)[nH]2)c1 do in these assays?
RMI-FANCM inh: 54

What do the screens show for `Cc1ccc(NCCn2c(C)c(C)n3c4c(=O)n(C)c(=O)n(C)c4nc23)c(C)c1`?
RMI-FANCM inh: 58

What do the screens show for `CCOC(=O)C1=C(N)C(=O)N(c2ccccc2)C1`?
RMI-FANCM inh: 57

Results for COc1cc(N=Cc2ccccc2OC(=O)c2cc(OC)c(OC)c(OC)c2)c(OC)cc1Cl ?
RMI-FANCM inh: 28*

What do the screens show for `Cc1[nH]nc(-c2ccc(OCCN3CCC(C(N)=O)CC3)cc2O)c1-c1ccc(Br)cc1`?
RMI-FANCM inh: 64

What do the screens show for `COc1ccc(F)cc1S(=O)(=O)N1CCN(c2ccc(-c3ccccc3C)nn2)CC1`?
RMI-FANCM inh: 73

Results for CC(=O)N1CCc2c(sc(NC(=O)c3cc(=O)c4ccccc4o3)c2-c2nc3ccccc3s2)C1 ?
RMI-FANCM inh: -23

How did O=C(O)CC1SC(=Nc2ccc(O)cc2)NC1=O (configuration not stated) do in these assays?
RMI-FANCM inh: 62

How did O=C(C1CC1)N1CCc2ccc(NS(=O)(=O)C3CCCCC3)cc21 do in these assays?
RMI-FANCM inh: 65

What do the screens show for `O=C1CC(c2ccc(O)cc2)Oc2cc(O)cc(O)c21` (configuration not stated)?
RMI-FANCM inh: 63

What do the screens show for `Cc1cc(=S)nc(-c2ccccn2)[nH]1`?
RMI-FANCM inh: 55

How did O=c1c2cnn(-c3ccccc3)c2nnn1/N=C\c1ccc([N+](=O)[O-])cc1 do in these assays?
RMI-FANCM inh: 43

How did O=C(Nc1nc2c(cc3c4c(cccc42)CC3)s1)c1cc2c(ccc3ccccc32)oc1=O do in these assays?
RMI-FANCM inh: 60

What do the screens show for `C=CCOC(=O)C(C#N)c1nc2ccccc2nc1N1CCN(c2ccccc2)CC1` (configuration not stated)?
RMI-FANCM inh: 29*

What do the screens show for `CN1CCN2c3ncccc3Cc3ccccc3C2C1` (configuration not stated)?
RMI-FANCM inh: 57

Results for CCCCCC(=O)N=Nc1c(O)[nH]c2ccc([N+](=O)[O-])cc12 ?
RMI-FANCM inh: 65

Results for Cc1ccc(S(=O)(=O)Nc2ccccc2C(=O)Nc2cccc3c2C(=O)N(C)C3=O)cc1 ?
RMI-FANCM inh: 61

What do the screens show for `O=C(O)c1ncccc1Br`?
RMI-FANCM inh: 57

What do the screens show for `O=[N+]([O-])c1ccc(SCCOS(=O)(=O)c2cccc(C(F)(F)F)c2)c2nonc12`?
RMI-FANCM inh: 46

How did O=C(Nc1cccc(-c2ccc3nnc(-c4cccs4)n3n2)c1)c1ccccc1F do in these assays?
RMI-FANCM inh: 62

Results for CN(C)c1ccc(C(CNC(=O)CN2C(=O)c3ccccc3C2=O)N2CCCC2)cc1 (configuration not stated) ?
RMI-FANCM inh: 61

What do the screens show for `CCOC(=O)c1cc(C#N)c(Sc2ccccc2)nc1C(F)(F)F`?
RMI-FANCM inh: 53

How did Cc1c(Cc2ccc3c(c2)OCO3)sc(NC(=O)/C=C/c2ccc([N+](=O)[O-])s2)c1C#N do in these assays?
RMI-FANCM inh: 81

What do the screens show for `COc1cc2cc(=O)[nH]c(C)c2cc1OC`?
RMI-FANCM inh: 50

What do the screens show for `Cc1cc(NC(=O)c2cc(=O)c3ccccc3o2)n(-c2nc3c(c(=O)[nH]2)CCC3)n1`?
RMI-FANCM inh: 9*

What do the screens show for `COC(=O)c1ccccc1-c1ccc(/C=C(\C#N)c2nc(-c3ccco3)cs2)o1`?
RMI-FANCM inh: -43

How did Cc1ccc(N=C2C=C(SC#N)C(=O)C(SC#N)=C2)cc1 do in these assays?
RMI-FANCM inh: -16*

Results for Cn1c(CSCCOc2ccc(Cl)cc2Cl)n[nH]c1=S ?
RMI-FANCM inh: 55

Results for NC(=O)C[n+]1ccc2ccccc2c1 ?
RMI-FANCM inh: 12*

Results for O=C(Nc1nc(-c2cccs2)c(C(=O)C(F)(F)F)s1)c1cc(-c2ccccc2)nc2ccccc12 ?
RMI-FANCM inh: 19*

Results for O=C(OCCOc1ccc(Cl)cc1Cl)c1ccccc1Cl ?
RMI-FANCM inh: 57

How did COc1ccc2nc(N(Cc3cccnc3)C(=O)Cc3cccc4ccccc34)sc2c1 do in these assays?
RMI-FANCM inh: 144

How did CCCCC(=O)NNC(=O)c1ccc(=O)n(Cc2ccc(Cl)cc2)c1 do in these assays?
RMI-FANCM inh: 59

Results for O=[N+]([O-])c1ccc(-c2nn(-c3ccccc3)cc2/C=N/n2c(-c3cccs3)n[nH]c2=S)cc1 ?
RMI-FANCM inh: 12*

Results for NNC(=O)C1C(C(=O)NN)C1c1ccccc1 (configuration not stated) ?
RMI-FANCM inh: 58

How did COCCN1CCCc2ccc(NS(=O)(=O)c3cc(C)ccc3C)cc21 do in these assays?
RMI-FANCM inh: 61

Results for Cc1csc(C(=O)NNC(=O)c2ccco2)c1Cl ?
RMI-FANCM inh: 55

How did O=C1NC(=S)/C(=C/c2ccc(-c3ccccc3[N+](=O)[O-])o2)S1 do in these assays?
RMI-FANCM inh: 9*

Results for CCCN1CCCc2cc(CCNC(=O)Cc3cccc(C)c3)ccc21 ?
RMI-FANCM inh: 55

How did COc1cccc(CNC(=O)C(=O)Nc2cc(N3CCCS3(=O)=O)ccc2C)c1 do in these assays?
RMI-FANCM inh: 66

How did O=[N+]([O-])c1ccccc1-c1ccc(-c2nnc(-c3ccco3)o2)o1 do in these assays?
RMI-FANCM inh: 25*

Results for COc1ccc(CCN2CCC(Nc3nc4ccccc4n3Cc3ccc(F)cc3)CC2)cc1 ?
RMI-FANCM inh: 20*!

What do the screens show for `O=C(O)CCCn1c(-c2ccc(Br)cc2)nc(=S)c2c1CCCC2`?
RMI-FANCM inh: 59

How did O=C(NCC1(c2cccs2)CCCC1)c1c(F)cccc1F do in these assays?
RMI-FANCM inh: 67

Results for COc1cccc2c1C(=O)c1c(O)c3c(c(O)c1C2=O)C[C@@](O)(C(C)=O)C[C@@H]3O[C@H]1C[C@H](N)[C@H](O)[C@H](C)O1 ?
RMI-FANCM inh: 65

How did Cc1ccc(-c2nn(-c3ccccc3)cc2/C=C2\SC(=S)NC2=O)cc1F do in these assays?
RMI-FANCM inh: 74

How did O=c1c(Cl)c2oc3ccccc3nc-2c2ccccc12 do in these assays?
RMI-FANCM inh: 32*

How did O=c1c2c(nc(SCc3cccc(F)c3)n1-c1ccc(Br)cc1)CCS2 do in these assays?
RMI-FANCM inh: 62

What do the screens show for `Cc1coc2ccccc2c1=O`?
RMI-FANCM inh: 63

What do the screens show for `NS(=O)(=O)c1ccc(C(=O)NCCn2ncccc2=O)cc1`?
RMI-FANCM inh: 60

Results for Cc1ccc(C)c(Cn2cnc3c(-c4cccc(Cl)c4)csc3c2=O)c1 ?
RMI-FANCM inh: 66

How did COc1cc(C(=O)Nc2nnc(-c3ccc4c(c3)OCO4)o2)cc(OC)c1OC do in these assays?
RMI-FANCM inh: 33*

Results for Nc1nc(SCC(=O)Nc2ccc(F)cc2Cl)ncc1S(=O)(=O)c1cccs1 ?
RMI-FANCM inh: 69

Results for Cc1nn2c(N)csc2nc1=O ?
RMI-FANCM inh: 19*

What do the screens show for `COc1ccc(NC(=O)Cn2nc(SC)c(S(=O)(=O)c3ccc(F)cc3)c2N)cc1OC`?
RMI-FANCM inh: 61

How did Cc1cccc(-c2nc3scc(CCN)n3n2)c1 do in these assays?
RMI-FANCM inh: 72

How did COc1ccc(N2CCN(c3ncnc4c3cnn4CCNC(=O)Cc3ccc(F)cc3)CC2)cc1 do in these assays?
RMI-FANCM inh: 61

Results for CC1=CC(=O)C=C/C1=N\OC(=O)c1cc([N+](=O)[O-])cc([N+](=O)[O-])c1 ?
RMI-FANCM inh: 59

Results for O=C1/C(=C/c2cccnc2)SC(=S)N1c1ccccc1F ?
RMI-FANCM inh: 61

What do the screens show for `Cc1cc(Nc2ccc(S(=O)(=O)Nc3nccs3)cc2)c2ccc(C(F)(F)F)cc2n1`?
RMI-FANCM inh: 60

Results for CN1C(=O)c2cccc(NC(=O)c3ccc(N(C)C)cc3)c2C1=O ?
RMI-FANCM inh: 68
